# Laboratory results reported in the supplement of paper PMC3334620.
# Whole data set: some 33,000 sequences, median “E-score (-0.5 to 0.5)” near -0.0059, cut for the highest 2% near 0.26. The list comes from a sample in which the highest values are over-represented; it also holds similar and randomly drawn sequences.
# Molecular target: T1, Cin5 (UniProt P40917)
# T1 sequence: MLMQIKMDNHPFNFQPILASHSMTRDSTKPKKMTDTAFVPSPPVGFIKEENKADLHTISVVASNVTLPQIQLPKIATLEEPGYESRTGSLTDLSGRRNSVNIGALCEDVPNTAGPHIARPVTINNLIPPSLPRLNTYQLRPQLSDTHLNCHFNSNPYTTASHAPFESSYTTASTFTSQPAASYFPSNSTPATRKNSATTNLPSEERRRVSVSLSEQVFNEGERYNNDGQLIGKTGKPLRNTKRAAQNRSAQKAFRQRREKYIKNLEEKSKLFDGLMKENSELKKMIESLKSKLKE
# Test: PBM E-score (8-mer binding enrichment) (E-score (-0.5 to 0.5)); higher = stronger / more preferred TF binding
# Settings: protein concentration: 100 nM; construct: GST-full length
# Procedure, shortened: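 Masliner-normalised scans of fluorescent anti-GST signal were the basis for scoring. That signal came from GST-tagged yeast transcription factors applied at about 100-200 nM to double-stranded universal all-10-mer Agilent arrays on fresh or once-stripped slides. Each ungapped eight-base word, pooled with its reverse complement, received an E-score from the Universal PBM Analysis Suite.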
row,Sequence,PBM E-score
1,GTTACTAA,0.168
2,ATTACGGA,0.322
3,AATATAGT,0.315
4,ACCACGAT,0.161
5,ATTATTTA,0.319
6,AGCTTATC,0.204
7,CAAGACGA,-0.0306
8,ATTTATAC,0.253
9,TCGAGTCA,-0.0465
10,CAACATAC,0.125
11,CGTGGTCA,-0.0679
12,GGTATACC,-0.0512
13,AAAAGACT,-0.205
14,ACACGTAC,-0.0415
15,AATTAATA,0.341
16,GAAGAACA,0.215
17,GTTAACAA,0.17
18,GATATGAA,0.0853
19,ACGTAACG,0.214
20,GTGCTCGA,-0.0887
21,ATCTCGCG,0.266
22,CTATTTTC,0.0963
23,CCATAATC,0.245

row,Sequence,PBM E-score
1,CCATATTA,0.169
2,AGGAAATA,0.164
3,GTCTAGCA,-0.0616
4,ACGAATTA,0.0396
5,CCGGTAGG,-0.163
6,AGATATGA,0.272
7,CATATATG,0.114
8,AACGTCGG,-0.0613
9,GCGCGCGC,0.306
10,CAACGGAA,0.103
11,AAGAGTTA,-0.0309
12,GCTCTATA,-0.0373
13,CTTTGATA,0.116
14,CAAACTAA,0.266
15,CATCGATA,0.258
16,AGCCTAAA,-0.0722
17,AGACACCA,-0.0438
18,ATTGGGTG,0.282
19,CAGTCCGA,-0.0341
20,CTAAGCAG,0.042
21,GCGGCGCC,0.115
22,ACCAAGAT,0.146
23,ATTACGAC,0.232

row,Sequence,PBM E-score
1,TGAACAAA,0.217
2,GACCCATA,0.222
3,CTATAGTC,-0.063
4,ATAGTAAA,0.198
5,CCGCGCGA,0.186
6,AGGGCCCC,-0.322
7,AATATAGC,0.0896
8,CACTTACG,0.112
9,ATAGTTGC,0.272
10,ACTACTAT,0.26
11,AGATTAGA,-0.0761
12,ATCACGTA,0.269
13,AAGGATAG,0.0333
14,GTCTAACA,-0.192
15,CTAGGAAC,-0.124
16,GTGAGATA,0.164
17,ATGGAATC,0.242
18,ATACCTAA,0.286
19,TTATCAAA,0.298
20,GACTGCCC,-0.188
21,AGAAGGAC,-0.211
22,CTGACCGC,-0.068
23,CCATAAGA,0.118

row,Sequence,PBM E-score
1,CAAAAATA,0.277
2,CCGCGGGC,0.0691
3,GTATAAGA,0.0464
4,GCGTATTA,0.0794
5,AAATATGA,0.245
6,CAATACAA,0.308
7,AGTCTTAT,0.158
8,CCGCACAG,-0.0131
9,AGGCAGAC,-0.247
10,AGGATCGC,-0.0224
11,CGTTGCGA,-0.0384
12,CATATATC,0.102
13,AAATAACA,0.171
14,GTATCATA,0.274
15,GTGCAGGA,-0.0289
16,GGCGTGAA,-0.183
17,ACAATGTG,0.0255
18,GAGCAGAA,-0.0414
19,GTATTAAA,0.149
20,CAATACTA,0.0648
21,ATTTCTCC,0.0831
22,CAAATGTA,0.268
23,CTGTAATA,0.105

row,Sequence,PBM E-score
1,GTTTTATA,0.148
2,AGGGTGTC,-0.136
3,ACGGAGAG,0.00731
4,GAATGAGA,0.115
5,ATCCGACG,0.0285
6,AAGATTAC,0.255
7,ATTTAGTC,0.0988
8,CTCGTAAC,0.129
9,TAACTAGA,0.306
10,ACATTCGA,0.0628
11,GCTATCCC,-0.129
12,TAATCGCA,0.294
13,ATTCCACA,0.266
14,ATACGTAA,0.386
15,ATCACGTG,0.124
16,AAACATGA,0.131
17,AAAACTAT,0.2
18,CATAATGG,0.0936
19,ATGATGTG,0.145
